A selection follows.
S2 tox – reduces viability in counter-screen for ATXN expression inhibitors. Potency, µM (doses to about 56.7 µM), most hits filed as cytotoxic. S2 cells (HEK-293 line with an ATXN2-luciferase reporter) viability, CellTiter-Fluor protease fluorescence, 24 h. hit rate 0.49% among 400,000; further: potency means the concentration at half of the fitted maximal effect; nearly all actives have a fitted effect of over 40% in size
ATXN2 expr inh – inhibitors of ATXN2 expression | hit rate 0.72% among 360,000 | HEK-293 ATXN2-luciferase reporter, luminescence, 24 h | Potency, µM (series often up to 57 µM), for inactives: top-dose activity change, negative = inhibition, most hits filed as inhibitors | AID 1745845; further: potency means the concentration at half of the fitted maximal effect; on the % scale 0 is the no-effect control and ±100 the full control effect; nearly all actives have a fitted effect of over 55% in size
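qHTS (up to 57 uM final) was run with 24 h compound exposure of reporter cells at 37 °C. Each well was multiplexed: SteadyGlo luminescence measured ATXN2-luciferase expression after a fluorogenic Gly-Phe-AFC viability readout (25 uM final).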
MCF10A rereplic – DNA re-replication induction in MCF 10a cells. hit rate 2.9% among 350,000. MCF 10A DNA re-replication, Hoechst nuclear intensity, 48 h. AID 624296. Potency, µM (titrated, usually from 46.1 µM), for the others: at the highest dose activity, positive = re-replication, usual class: activators; further: potency means the concentration at half of the fitted maximal effect; % of control where 0% means no effect; nearly all actives have a fitted effect of over 50% in size
PINK1 expr mod – modulators of PINK1 expression. PINK1 immunofluorescence, high-content cytometry, 24 h. hit rate 0.2% among 410,000. Potency, µM (titrated, usually from 76.6 µM), inactives show top-dose activation (PINK1 increase), actives largely listed as activators; active means well fitted activation curve with a large enough effect; inconclusive means small, poorly fitted or top-dose-only effect; cell line not stated here; further: potency means the concentration at half of the fitted maximal effect; % of control where 0% means no effect; nearly all actives have a fitted effect of over 65% in size
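Readout is PINK1 immunofluorescence, quantified alongside mitochondrial, cell and nuclear markers by laser-scanning microplate cytometry. Cells from a stable line were exposed to compound titrations (5 concentrations) for 24 hours, with CCCP controls.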
SW480 rereplic – DNA re-replication induction in SW480 cells. SW480 DNA re-replication, Hoechst DNA content imaging, 48 h. Potency, µM (top dose mostly 46.1 µM), without a hit: at the top dose re-replication activation, most hits filed as activators. hit rate 1.8% among 340,000; further: potency means the concentration at half of the fitted maximal effect; % of control where 0% means no effect; nearly all actives have a fitted effect of over 55% in size
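SW480 cells exposed to compounds for 48 hr at 37 C, 5% CO2, then Hoechst-stained 40 min. Nuclear DNA content imaged by fluorescence scanning (405 nm excitation, 500-530 nm emission); re-replication scored as increased high-intensity nuclei.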
IL1B secr inh – blocks inflammasome-driven IL-1 beta release; THP-1 LPS/ATP IL-1B secretion, AlphaLISA, 16 h; active compounds read low; activity change, % at 57.5 µM; hit rate 4.7% among 360,000; in the data active means activity change below about -50%; inconclusive means mostly about -30% to -49%; further: on the % scale 0 is the no-effect control and ±100 the full control effect
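THP-1 cells pretreated 1 hr with compounds (up to 57.5 uM final), then stimulated with LPS (250 ng/mL final) plus ATP (1.25 mM final); secreted IL-1B measured by AlphaLISA after 16 hr, decreased signal indicating inhibition.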
EBOV S4 ratio – Ebola entry inhibition, ratio channel, screen 4; Ebola pseudovirus entry assay, ratio channel; AC50, µM; shares compounds with ATXN2 expr inh; hit rate 79% among 170; calls by dose curve
EBOV entry S4 bl – blocks Ebola virus entry, screen 4 blue channel readout; shares compounds with ATXN2 expr inh; Ebola virus entry assay, blue channel fluorescence ratio; Channel: blue; calls only; 170 tested, under 10 active; AID 1117309; call rule not given here
EBOV S4 green – Ebola entry inhibition, green channel, screen 4; shares compounds with ATXN2 expr inh; Ebola virus entry reporter assay, green fluorescence channel; Channel: green; calls only; 170 tested, under 10 active; call rule not given here
* hit, by the source's call; i = inactive; u = inconclusive; x = no result shown; [ ] = dose if it differs, or a comment. Unless noted, the call rests on the fitted dose curve; in most records, active means well fitted curve in the direction sought with a large enough effect; inconclusive means small, poorly fitted or top-dose-only effect, or another doubt; inactive means no such curve, though single readings can be large; an effect the other way counts as inactive or inconclusive.

SMILES | S2 tox | ATXN2 expr inh | MCF10A rereplic | PINK1 expr mod | SW480 rereplic | IL1B secr inh | others
CN(C)c1ccc(CCN2CCOCC2)cc1 | i | 62% | 1% | 1% | -48%[9.22 µM] | 11
NCCCC(O)(P(=O)(O)O)P(=O)(O)O | i | 0% | -1% | x | -10% | x | EBOV S4 ratio=i;EBOV entry S4 bl=i;EBOV S4 green=i
Cn1nc(-c2ccccc2)nc2c(=O)n(C)c(=O)nc1-2 | x | x | x | 0% | x | x
Cc1ccc(Cl)cc1N1CCN(CCN)CC1 | i | -6% | 27% | 12% | 3% | u
CC1=CC(=O)C2=C(C)C[C@@H](O)[C@@H]3[C@@H](OC(=O)[C@H]3C)[C@H]12 | i | x | x | x | x | x
Nc1nc(O)c(-c2ccccc2)o1 | x | x | 1% | x | -5% | x
CN1CCCC2(CCN(C(=O)Oc3ccccc3)CC2)C1 | x | x | x | 0% | x | x
CC(=O)NC(Cc1ccc(N(CCCl)CCCl)cc1)C(=O)NC(C(=O)O)C(C)C (stereo not given) | i | -4% | 14% | 0% | -5% | -14
CCCN(CCC)C(=O)Cc1c(-c2ccc(Cl)cc2)nc2ccc(Cl)cn12 | u | -1% | x | x | x | x
CCOc1ccc(NC(=O)C2CCCN2C(=O)Oc2ccccc2)cc1 (stereo not given) | i | -6% | -2% | 0% | u | 1
C=CCC1(C(C)CCC)C(=O)N=C(S)NC1=O (stereo not given) | x | x | -1% | -1% | -1% | x
CC(=O)Nc1ccc(OC(=O)N2CCN(/[N+]([O-])=N/Oc3ccc([N+](=O)[O-])cc3[N+](=O)[O-])CC2)cc1 | x | x | x | -1% | x | x
Cc1ccccc1C(=O)Nc1cc(-c2ccc(Cl)cc2)nn1-c1ccccc1 | u | 1% | x | 3% | x | x
O=C(CSc1nnc(NC(=O)c2cc(Br)ccc2Cl)s1)NCC1CCCO1 (stereo not given) | i | 4% | 0% | 0% | u | 7
C[C@@H](Cc1ccc(O)cc1)NC[C@@H](O)c1cc(O)cc(O)c1 | x | x | -1% | x | -9% | x
Cc1ccc(OCCn2cccc2/C=C2/C(=O)NC(=O)N(Cc3ccco3)C2=O)cc1 | i | 17% | u | 4% | 11% | -22
COc1ccccc1CCNC1CCCCCC1 | i | -34% | 4% | 1% | 1% | -12
CCC(=O)Nc1ccccc1 | i | 5% | 10% | 1% | -49% | 0
O=C(Nc1ccc(Cl)c(Cl)c1)c1ccco1 | u | 53% | 2% | 4% | 1% | u
